High-throughput results from PubChem.
hcDAF-12 act: H. contortus DAF-12 activation, primary screen | AID 652067 | HEK293 hcDAF-12 lit1-tk-luc reporter, luminescence; 0% DMSO, 100% Δ7-dafachronic acid | actives 1.4% (n = 370,000) | activation, % at 6.8 µM;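 active = activation above the mean of all tested compounds plus 3 SD, cut at about 5.5% in these data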
ssDAF-12 act: activates DAF-12 receptor from parasite S. stercoralis. HEK293 ssDAF-12/GRIP1 lit1-tk-luc reporter, luminescence; % of 3 µM dafachronic acid response. activation, % at 6.8 µM. actives 1% (n = 370,000). AID 652126;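 active = activation above the mean over all tested compounds plus 3 SD, cut at about 0.9% in these data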
DAX1 inh-1: inhibitors of human orphan nuclear receptor DAX1 (NR0B1). P51843. HEK293 Gal4-DAX1 luciferase reporter, luminescence. inhibition, % at 6.75 µM. actives 0.99% (n = 340,000). AID 504766;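 active = inhibition above the mean over all tested compounds plus 3 SD, cut at about 4.2% in these data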;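 note: inhibition shows as a rise in luminescence from relieved DAX1 repression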
Target sequence (P51843 207-470 limits assumed): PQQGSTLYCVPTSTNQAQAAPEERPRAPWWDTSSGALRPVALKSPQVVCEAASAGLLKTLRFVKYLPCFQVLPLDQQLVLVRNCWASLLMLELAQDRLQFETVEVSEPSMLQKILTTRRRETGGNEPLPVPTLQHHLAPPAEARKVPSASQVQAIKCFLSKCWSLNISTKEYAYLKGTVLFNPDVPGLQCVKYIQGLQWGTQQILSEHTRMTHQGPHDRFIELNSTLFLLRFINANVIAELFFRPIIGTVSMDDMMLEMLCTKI
DAX1 inh-2: DAX1 (NR0B1) inhibition, primary screen. HEK293T StAR-luciferase reporter, SF-1/DAX-1 repression relief. inhibition, % at 6.8 µM. actives 1.1% (n = 370,000);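 active = inhibition above the mean over all tested compounds plus 3 SD, cut at about 3.6% in these data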;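 note: higher inhibition means more luminescence from relief of DAX-1 repression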
hgDAF-12 ag: activates the H. glycines DAF-12 receptor ligand-binding domain | HEK293 GAL4-hgDAF12 UAS-luciferase reporter, agonist luminescence; normalized to butyrate control | activation, % at 6.8 µM | actives 1.8% (n = 370,000);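 active = activation above a cutoff set at the mean of all screened compounds plus 3 SD, cut at about 10% in these data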
LXR ag: LXR-beta agonism as hcDAF-12 counter-screen | shares compounds with hcDAF-12 act | HEK293 Gal4-LXR tk-luc reporter, luminescence, 24 h; normalized: DMSO 0%, positive control 100% | activation, % at 6.8 µM | 3,400 tested, under 10 active | AID 743027;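 active = mean percent activation of the reporter above a cutoff set as the average over tested compounds plus their standard deviation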
hcDAF12 ag: confirmation of H. contortus DAF-12 agonists; HEK293 hcDAF-12 lit1-tk-luc reporter, luminescence; % of Δ7-dafachronic acid response; AID 743032; activation, % at 6.8 µM; shares compounds with hcDAF-12 act; actives 61% (n = 3,400);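 active = mean activation across triplicate tests above the threshold derived from the earlier primary screen, cut at about 5.5% in these data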
hgDAF12 conf: hgDAF-12 agonism, confirmation assay | shares compounds with hgDAF-12 ag | HEK293 GAL4-hgDAF12 luciferase reporter, agonist mode; percent of butyrate response | activation, % at 6.8 µM | actives 80% (n = 3,300);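 active = mean activation over triplicate wells above the hit cutoff derived from the earlier primary screen, cut at about 11% in these data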
LXR ag 2: activates human LXR-beta, counter-screen for DAF-12 agonists | shares compounds with hgDAF-12 ag | HEK293 Gal4-LXR luciferase reporter, 24 h | activation, % at 6.8 µM | 3,300 tested, under 10 active | AID 743051;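 active = mean activation of the triplicate above a set limit carried over from the primary screen, none filed active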
Large screens that a line does not name were inactive (follow-up assays come after a bar, where shown); ! = a repeat was not active. Hits are enriched below; roughly 4.1% of the tested compounds scored in any of these assays.

Cn1c(=O)cc(OCCCC(=O)NCc2ccco2)c2ccccc21	none
C[n+]1c2cc(N)ccc2cc2ccc(N)cc21	hcDAF-12 act 6.6, hgDAF-12 ag 13! | LXR ag inactive | hcDAF12 ag 11 | hgDAF12 conf inactive | LXR ag 2 inactive
Cc1cccn2c(=O)c3cc(C(=O)N4CCN(Cc5ccccc5)CC4)sc3nc12	none
Cc1occc1C(=O)N/N=C/c1ccc(-c2ccccc2)cc1	hcDAF-12 act 7.9, ssDAF-12 act 1.1, hgDAF-12 ag 19 | LXR ag inactive | hcDAF12 ag inactive | hgDAF12 conf 21 | LXR ag 2 inactive
Cc1nn(-c2ccc3ccccc3c2)c(=O)c2ccccc12	hcDAF-12 act 12, ssDAF-12 act 1.7, hgDAF-12 ag 16 | LXR ag inactive | hcDAF12 ag 8.5 | hgDAF12 conf 15 | LXR ag 2 inactive
CC1=CC(C)=Nc2ccc(C)cc2N1	hcDAF-12 act 5.6, DAX1 inh-2 4.1, hgDAF-12 ag 16 | LXR ag inactive | hcDAF12 ag inactive | hgDAF12 conf 12! | LXR ag 2 inactive
Cc1cc(O)ccc1N/C=C/c1onc(C)c1[N+](=O)[O-]	hcDAF-12 act 7.9, ssDAF-12 act 0.9, hgDAF-12 ag 16.5 | LXR ag inactive | hcDAF12 ag 6.2 | hgDAF12 conf 15.0 | LXR ag 2 inactive
Cc1ccc2nc(SCn3nnc4ccccc4c3=O)[nH]c2c1	hcDAF-12 act 9.8, ssDAF-12 act 1.8, DAX1 inh-2 4.1, hgDAF-12 ag 24.1 | LXR ag inactive | hcDAF12 ag 10.4 | hgDAF12 conf 16.0 | LXR ag 2 inactive
COc1ccc(NC(=O)Cn2c(CCC(=O)O)ccc2-c2ccccc2)cc1	none
Cc1cccc(NC(=S)c2nc3ccccc3s2)c1	hcDAF-12 act 8.8, ssDAF-12 act 2.1, hgDAF-12 ag 13.5 | LXR ag inactive | hcDAF12 ag 9.9 | hgDAF12 conf 16.5 | LXR ag 2 inactive
Cc1ccc(-c2cc(-c3nnc(SCC(=O)Nc4ccc(OCc5ccccc5)cc4)n3N)[nH]n2)cc1	none (no result: DAX1 inh-1)
COc1ccc(-c2csc(C)n2)cc1OC	none
O=S(=O)(c1ccc(F)cc1)N1CCCc2nc(-c3ccc(Br)cc3)ccc21	none (no result: DAX1 inh-1)
Cc1ccc2nc(CN(C)C(=O)[C@H]3O[C@@H](n4cnc(C(N)=O)n4)[C@H](O)[C@@H]3O)[nH]c2c1	none (no result: DAX1 inh-1)
O=[N+]([O-])c1ccc2nc(-c3ccc(Cl)cc3)[nH]c2c1	hcDAF-12 act 9.9, ssDAF-12 act 1.2, DAX1 inh-2 4.1, hgDAF-12 ag 22 | LXR ag inactive | hcDAF12 ag 5.9 | hgDAF12 conf 20 | LXR ag 2 inactive
O=C(Nc1ccc(N2CCCC2)cc1)c1ccc(Br)cc1	none
Cc1ccc(N/C=C/C(=O)c2ccccc2)cc1Br	hcDAF-12 act 16.4, ssDAF-12 act 3.4, DAX1 inh-2 3.8, hgDAF-12 ag 18.6 | LXR ag inactive | hcDAF12 ag 16.1 | hgDAF12 conf 25.3 | LXR ag 2 inactive
Cc1cc(C)n(-c2nc3ccccc3nc2Nc2ccc3[nH]c(=O)[nH]c3c2)n1	none
Cc1cccc(N2CCN(C(=O)c3cc(S(=O)(=O)N(C)C)ccc3Cl)CC2)c1C	none (no result: DAX1 inh-1, DAX1 inh-2)
COC(=O)C1=C(C)N(Cc2ccccc2C(F)(F)F)C(=NCc2ccccc2C(F)(F)F)NC1c1ccc(Cl)cc1 (stereo not given)	none (no result: DAX1 inh-1)
